Compound activity (PubChem)
In the library only some 0.5% were active in any assay of this set; here they are far more common.
Tat transport – E. coli Tat export inhibitors, primary screen, MC4100, TorA-mCherry reporter, fluorescence, single point. 0.036% of 340,000 active. AID 488895, 2010. inhibition, % at 10 µM;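 active = mean replicate inhibition at least 50% and at least half of replicates individually reaching 50%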;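 note: exported cargo escapes ClpAP degradation while cytoplasmic cargo is degraded and loses fluorescence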
E coli growth-1 – E. coli V3065 growth inhibition, primary screen, counter-screen for AddAB inhibitor project, absorbance, OD600; 18 h; inhibition, % at 11.9 µM; 0.27% of 330,000 active;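 active = inhibition above the campaign's mean inhibition across all tested compounds plus 3 SD, cut at about 9.9% in these data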;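 note: uninfected addAB+ strain grown without phage in ampicillin broth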
E coli growth-2 – E. coli growth inhibition, primary screen, OD600; Escherichia coli growth, 23 h; active compounds read low; OD600 absorbance (test concentration not listed); 0.21% of 330,000 active; AID 1053175, 2014;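 active = OD600 absorbance below the run mean of sample wells minus 3.6 SD, in any replicate, cut at about 0.56 in these data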
AddAB inh – growth inhibition of E. coli expressing H. pylori AddAB, primary screen, AddAB inhibitor project, absorbance; AID 435030, 2010; 0.29% of 330,000 active; inhibition, % at 11.9 µM; in the data active = inhibition above about 12%
phage Ecoli inh – growth loss of phage-infected E. coli, primary screen, RecBCD inhibitor project, absorbance, with phage, HTS; inhibition, % at 11.9 µM; 0.26% of 360,000 active; in the data active = inhibition above about 11%
AddAB conf – growth loss of phage-infected E. coli expressing H. pylori AddAB, confirmation, AddAB inhibitor project, absorbance, E. coli V3065, T4 phage, triplicate; shares compounds with AddAB inh; OD; T4 phage with gene 2 nonsense mutations; inhibition, % at 11.9 µM; 64% of 880 active;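 active = mean inhibition above a set limit taken from the earlier primary screen, cut at about 13% in these data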;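 note: higher means less bacterial growth since AddAB block lets phage replicate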
RecBCD counter – growth loss of RecBCD+ E. coli with mutant T4 phage, counter-screen for AddAB inhibitor project, absorbance, V66 E. coli; shares compounds with AddAB inh; AID 488955, 2010; 73% of 880 active; OD growth; inhibition, % at 11.9 µM;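 active = mean inhibition above the mean of solvent-only control wells plus 3 SD, cut at about 4% in these data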;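 note: optical density read after an 18 h incubation at 37 °C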
bact viab count – bacterial viability inhibition counter-screen, confirmation, counter-screen for AddAB inhibitor project, absorbance; shares compounds with AddAB inh; absorbance (AddAB counterscreen); inhibition, % at 11.9 µM; 35% of 880 active; in the data active = inhibition above about 25%
RecBCD conf – growth loss of phage-infected RecBCD+ E. coli, confirmation, RecBCD inhibitor project, absorbance, E. coli V66, T4 gene 2 phage; shares compounds with phage Ecoli inh; E. coli V66 + T4 2- phage, growth OD; inhibition, % at 11.9 µM; 45% of 890 active;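 active = mean inhibition over triplicates exceeding the hit threshold derived in the original primary screen, cut at about 11% in these data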
Ecoli viability – E. coli viability inhibition, counter-screen for RecBCD inhibitor project, absorbance, high throughput. shares compounds with phage Ecoli inh. absorbance (OD) growth. inhibition, % at 11.9 µM. 29% of 890 active. AID 651983, 2013; in the data active = inhibition above about 20%;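 note: E. coli strain V66 grown with compound alone and no phage infection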
AddAB phage OD – growth loss of phage-infected AddAB-carrying E. coli, confirmation, counter-screen for RecBCD inhibitor project, absorbance, E. coli V3065, T4 phage. shares compounds with phage Ecoli inh. E. coli expressing H. pylori AddAB + T4 phage, OD growth; gene 2 mutant T4, recBCD-deleted host. inhibition, % at 11.9 µM. 45% of 890 active;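 active = mean inhibition above the solvent-only control wells' mean plus 3 SD, cut at about 22% in these data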;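 note: higher means less bacterial growth from phage killing when AddAB is blocked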
A number is an active result; n = inactive; x = not tested or not shown.

SMILES | Tat transport | E coli growth-1 | E coli growth-2 | AddAB inh | phage Ecoli inh | AddAB conf | RecBCD counter | bact viab count | RecBCD conf | Ecoli viability | AddAB phage OD
COc1ccc(C2C3C(=O)N(C(C)(C)C)C(=O)C3[C@]3(Cc4ccccc4)C(=O)N(c4ccccc4)C(=O)N23)cc1 (some centres not stated) | x | x | n | x | x | x | x | x | x | x | x
COc1ccccc1-n1c(=O)oc2ccc(Cl)cc2c1=O | n | n | n | 12 | 12 | n | 10 | n | n | n | n
O=C(Nc1cccc(NC(=O)c2cccs2)c1)c1ccc([N+](=O)[O-])o1 | n | 16 | 0.41 | 27 | n | 96 | 9.4 | 28 | x | x | x
O=C(COc1ccccc1C(=O)NN=Cc1ccc(O)c(O)c1)NN=Cc1ccc(O)c(O)c1 | x | x | n | x | x | x | x | x | x | x | x
Nc1nc(=S)c2[nH]cnc2[nH]1 | n | 77 | x | 92 | 66 | 91 | 60 | 74 | 57 | 67 | 84
CCOC(=O)N1CCN(c2c(NCCCN3CCCCCC3)c(=O)c2=O)CC1 | n | n | n | 12 | n | n | n | n | x | x | x
Cc1ccc(NC(=O)COC(=O)C2CCN(c3ccc(C(F)(F)F)cn3)CC2)cc1C | n | 53 | n | 96 | n | n | n | n | x | x | x
Cc1nc(Nc2ccc(S(N)(=O)=O)cc2)oc1C | n | 9.9 | n | 15 | 12 | n | 5.3 | n | n | n | 41
CC(=NNS(=O)(=O)c1ccc(Br)cc1)c1ccc(NC(=O)c2ccc(C)o2)cc1 | x | x | n | x | x | x | x | x | x | x | x
Cc1ccc(C=NNC(=O)c2cc(-c3ccccc3)nc3ccccc23)o1 | x | x | n | x | x | x | x | x | x | x | x
OCCC1CC(O)C(O)[C@]2(Cc3ccccc3CCO2)O1 (some centres not stated) | x | x | n | x | x | x | x | x | x | x | x
CCCCNC(=O)NCC(=O)Nc1ccc(F)c(F)c1 | n | n | n | n | n | x | x | x | x | x | x
CC[C@H]1OC(=O)[C@H](C)[C@@H](O[C@H]2C[C@@](C)(OC)[C@@H](O)[C@H](C)O2)[C@H](C)[C@@H](O[C@@H]2O[C@H](C)C[C@H](N(C)C)[C@H]2O)[C@](C)(O)C[C@@H](C)C(=O)[C@H](C)[C@@H](O)[C@]1(C)O | n | 20.2 | x | 22.4 | 26.9 | 44.6 | 16.7 | n | 18.9 | 19.7 | 32.1
C#CCOCCOCCOCCNc1nc(N2CCN(C(=O)CCCCCCCCCCNC(=O)C(CCC(=O)O)n3cc(CCCCCN)nn3)CC2)nc(N2CCN(C(=O)CCCCCCCCCCNC(=O)C(CCC(=O)O)n3cc(CCCCCN)nn3)CC2)n1 (configuration not stated) | x | x | n | x | x | x | x | x | x | x | x
[N-]=[N+]=CC(=O)c1ccnc(C(=O)C=[N+]=[N-])c1 | n | 38 | 0.56 | 31 | 18 | 57 | 22 | 43 | 20 | 21 | 49
O=C(N/N=C/c1ccc([N+](=O)[O-])o1)C1CC1 | n | 73 | x | 100 | 35 | 99 | 23 | 71 | 12 | n | 100
CCC(=O)N1CCN(c2cc3c(cc2F)c(=O)c(C(=O)O)cn3CC)CC1 | n | 70.0 | 0.069 | 96.9 | n | 99.6 | 8.4 | 98.0 | x | x | x
O=C1NCCN1c1ncc([N+](=O)[O-])s1 | n | 101 | 0.066 | 100 | 98 | 96 | 95 | 96 | 96 | 97 | 101
COc1ccc(Cl)cc1C(Nc1cccnc1)c1ccc2cccnc2c1O (configuration not stated) | n | 23 | n | 14 | 16 | n | 12 | n | n | n | n
N#C/C(=C(/O)c1ccc([N+](=O)[O-])o1)c1nc2ccccc2[nH]1 | n | 13 | 0.47 | 19 | 13 | 96 | 63 | 98 | 35 | 64 | 101
O=C1C2C(c3ccc(F)cc3)N3C(=O)N(c4cccc(Br)c4)C(=O)[C@@]3(Cc3ccc(Cl)cc3)C2C(=O)N1C1CCCCC1 (some centres not stated) | x | x | n | x | x | x | x | x | x | x | x
NC(=O)c1c(NC(=O)c2ccc([N+](=O)[O-])o2)sc2c1CCCC2 | n | 18.4 | n | 23.1 | n | 97.7 | 8.8 | 28.4 | x | x | x
CN1CCN(c2c(F)cc3c(=O)c(C(=O)O)cn4c3c2OCN4C)CC1 | 138 | 99 | 0.07 | 99 | 99 | 101 | 100 | 101 | 102 | 102 | 103
CCn1cc(C(=O)O)c(=O)c2cc(S(=O)(=O)N3CCCCCC3)ccc21 | n | n | n | n | n | x | x | x | x | x | x
Fc1ccc(NC(=S)NCc2ccccc2Cl)cc1 | n | 13 | n | 14 | 12 | 36 | 25 | 35 | 17 | 24 | 38
SMILES | Tat transport | E coli growth-1 | E coli growth-2 | AddAB inh | phage Ecoli inh | AddAB conf | RecBCD counter | bact viab count | RecBCD conf | Ecoli viability | AddAB phage OD
CCCCN1CC(=O)N2C3c4ccccc4OCC3C(c3ccccc3)[C@]2(C)C1=O (some centres not stated) | x | x | n | x | x | x | x | x | x | x | x
OC(c1cccc(F)c1)c1ncc(-c2ccc3ccccc3c2)[nH]1 (configuration not stated) | x | x | x | x | n | x | x | x | x | x | x
Cc1ccc(/C=C2/Sc3ccccc3N(CC(=O)NCC3CCCO3)C2=O)cc1 (configuration not stated) | n | n | n | n | x | x | x | x | x | x | x
O=C(N[C@H](CO)[C@H](O)c1ccc([N+](=O)[O-])cc1)C(Cl)Cl | n | 90.3 | 0.0455 | 89.2 | 77.5 | 87.4 | 86.2 | 84.5 | 86.0 | 87.6 | 80.8
CO[C@@]1(NC(=O)CSCC#N)C(=O)N2C(C(=O)O)=C(CSc3nnnn3C)CSC21 (some centres not stated) | x | x | n | x | x | x | x | x | x | x | x
Cc1ccc(C(=O)Sc2cccccc2=O)cc1 | 82 | 52 | 0.14 | 51 | 62 | 64 | 61 | 61 | 78 | 81 | 89
CCc1cn(C2CC(O)C(CO)O2)c(=O)[nH]c1=O (configuration not stated) | n | 13 | n | 20 | 12 | 35 | 13 | n | 14 | n | 31
NC(=S)N/N=C/c1ccc(C(F)(F)F)cc1 | n | n | x | n | n | x | x | x | x | x | x
COc1ccc(C=NNC(=O)CNC(=O)c2ccc(S(=O)(=O)N3CCOCC3)cc2)cc1OC | x | x | n | x | x | x | x | x | x | x | x
Cc1cc(C)c2c(N=NN3CCCCC3)[nH]nc2n1 | n | 88.8 | n | 98.4 | 14.2 | 90.7 | 7.7 | 43.5 | n | n | 52.6
CCCNC(=O)c1ccc2c(=O)c(O)c(-c3ccc(C)cc3)[nH]c2c1 | n | 25 | x | 23 | 21 | 20 | 16 | n | n | n | 23
COc1c(N2CCN(C(=S)NC3CC4CCC3C4)C(C)C2)c(F)cc2c(=O)c(C(=O)O)cn(C3CC3)c12 (configuration not stated) | 63.8 | 99.2 | 0.092 | 98.6 | 98.8 | 101.7 | 101.0 | 100.6 | 101.5 | 103.3 | 102.9
Cc1ccc(-c2nn(Cc3ccccc3)cc2C=CC(=O)O)cc1 | x | x | n | x | x | x | x | x | x | x | x
O=C1C=C(c2ccc3c(c2)oc2ccccc23)CC(c2ccc3c(c2)OCO3)C1 (configuration not stated) | x | x | n | x | x | x | x | x | x | x | x
Cn1nnnc1N=N/C(=N/Nc1ccccc1)c1ccccc1 | n | 21.2 | x | 25.2 | 19.5 | 25.4 | 23.3 | n | 10.9 | n | n
